IDE exosite FP: exo-site inhibitors of human IDE, primary screen, biochemical, fluorescence anisotropy, probe displacement; Insulin-degrading enzyme (Homo sapiens), P14735; purified IDE, FL-6b probe fluorescence polarization; stronger effect = lower value; AID 1259349, 2017; z-score at 20 µM; actives 6.3% (n = 17,000);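 active means z-score of -3 or lower, meaning strong loss of probe binding signal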;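 further: His-tagged human IDE residues 42-1019 made in E. coli with 30 nM FL-6b probe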
* hit, by the source's call. The sample as a whole holds a higher share of hits than the screen did.

SMILES	IDE exosite FP
COc1cccc(-c2ccc([C@H]3[C@H]4CN(CC5CC5)CCCCN4[C@H]3CO)cc2)c1	-4.09*
O=C(CN1CCOCC1)N1CCCCN2[C@H](C1)[C@@H](c1ccc(/C=C/c3ccccc3)cc1)[C@@H]2CO	-4.6*
Cc1cccc(S(=O)(=O)N2CCCCN3[C@H](CO)[C@@H](c4ccc(-c5cccnc5)cc4)[C@@H]3C2)c1	-3.72*
C[C@@H]1CN([C@H](C)CO)C(=O)CCCn2nncc2CO[C@H]1CN(C)C(=O)Nc1ccc(-c2cccs2)cc1	-0.427
COc1ccccc1-c1ccc([C@@H]2[C@@H](CO)N3CCCCN(Cc4ccncc4)C[C@@H]23)cc1	-6.78*
COc1ccc(-c2ccc([C@H]3[C@H](CO)N4CCCCN(C(=O)c5ccc(F)cc5)C[C@@H]34)cc2)cc1	0.0838
O=C(Cc1ccccn1)N1CC[C@@H]2[C@H](CO)Nc3ccc(-c4cccc(F)c4)cc3[C@@H]21	1.76
C/C=C/c1ccc([C@@H]2[C@H](CO)N3C(=O)CN(C(=O)c4ccncc4)C[C@@H]23)cc1	0.705
CCCC#Cc1ccc([C@H]2[C@H](CO)N3CCCCN(S(C)(=O)=O)C[C@@H]23)cc1	3.43
COc1ccc(-c2ccc3n(c2=O)C[C@@H]2[C@@H](CO)[C@H](C(=O)NCC4CC4)N(C(=O)NC(C)C)[C@H]32)cc1	0.254
O=S(=O)(c1ccccc1F)N1CC[C@@H]2[C@@H](CO)Nc3ccc(C4=CCCCC4)cc3[C@@H]21	2.8
OC[C@@H]1[C@H](c2ccc(C3=CCCC3)cc2)[C@@H](CNC2CCCC2)N1CC1CC1	1.35
N#C[C@H]1[C@@H](c2ccc(-c3ccncc3)cc2)[C@@H](CO)N1C(=O)Cc1ccccc1	1.12
COc1ccccc1-c1ccc(C2[C@@H]3CN(Cc4cccc(F)c4)C[C@H]2N3)cc1 (some centres not stated)	-3.17*
N#Cc1ccc(-c2ccc([C@H]3[C@@H](CO)N4C(=O)CN(C(=O)Cc5ccccc5)C[C@@H]34)cc2)cc1	2.22
OC[C@H]1[C@H](c2ccc(-c3ccc(F)cc3)cc2)[C@@H]2CN(CCC(F)(F)F)CCCCN12	-0.719
CN(C[C@H]1[C@@H](c2ccccc2)[C@@H](CO)N1C(=O)C1CCC1)C(=O)c1ccncc1	-2.12
Cc1ccccc1S(=O)(=O)N1[C@@H](C#N)[C@H](c2ccc(-c3ccccc3)cc2)[C@@H]1CO	0.787
COCC#Cc1ccc([C@H]2[C@@H](CO)N3CCCCN(S(=O)(=O)c4ccccc4F)C[C@H]23)cc1	0.247
COc1ccc(-c2ccc([C@H]3[C@@H](CO)N4C(=O)CN(C(=O)NC(C)C)C[C@H]34)cc2)cc1	-0.408
CN(C)C(=O)c1ccc(-c2ccccc2[C@H]2[C@@H](C#N)N(C(=O)C3CCCCC3)[C@@H]2CO)cc1	1.14
OC[C@@H]1[C@@H](c2ccc(C#Cc3ccccc3)cc2)[C@@H]2CN(Cc3cncnc3)CCCCN12	-6.42*
OC[C@@H]1[C@H](c2ccc(-c3ccc(F)cc3)cc2)[C@@H]2CN(Cc3ccncc3)CCCCN12	4.39
COc1ccccc1-c1ccc2c(c1)O[C@@H](CN(C)CC1CCOCC1)[C@@H](C)CN([C@@H](C)CO)S2(=O)=O	0.309
CCC(=O)N1CCCCN2[C@@H](CO)[C@H](c3ccc(/C=C/c4ccccc4)cc3)[C@@H]2C1	-7.23*
SMILES	IDE exosite FP
Cc1cccc(-c2ccc([C@@H]3[C@@H](CO)N4CCCCN(C(=O)c5ccncc5)C[C@@H]34)cc2)c1	-3.14*
COc1ccc(C#Cc2ccc([C@@H]3[C@@H](CO)N4CCCCN(C(=O)Nc5ccccc5F)C[C@H]34)cc2)cc1	1.81
COc1ccc(NC(=O)N2CC(=O)N3[C@@H](CO)[C@@H](c4ccc(C5=CCCC5)cc4)[C@@H]3C2)cc1	4.09
CCS(=O)(=O)N1CC(=O)N2[C@@H](CO)[C@H](c3ccc(C#CCc4ccccc4)cc3)[C@@H]2C1	-0.529
Cc1ccc(-c2ccc([C@@H]3[C@@H](CO)N4C(=O)CN(C(=O)Cc5ccccn5)C[C@H]34)cc2)cc1	-1.17
OC[C@H]1[C@@H](c2ccc(-c3ccc(F)cc3)cc2)[C@@H]2CN(Cc3cccnc3)CCCCN12	-1.72
CCCNC(=O)N1C[C@@H]2N[C@H](C1)C2c1ccc(-c2ccc(OC)cc2)cc1 (some centres not stated)	-0.564
O=C(c1cccnc1)N1CC[C@@H]2[C@@H](CO)Nc3ccc(C4=CCCCC4)cc3[C@@H]21	1.02
COc1ccc2c3c(n(C)c2c1)[C@H](CO)N(C(=O)CN(C)C)CC31CCN(S(C)(=O)=O)CC1	0.708
Cc1cccc(-c2ccc([C@H]3[C@H]4CN(S(=O)(=O)c5cn(C)cn5)CCCCN4[C@H]3CO)cc2)c1	1.4
Cn1cnc(S(=O)(=O)N2CCCCN3[C@@H](CO)[C@@H](c4ccc(-c5ccc(F)cc5)cc4)[C@@H]3C2)c1	-2.12
CC(C)(O)C#Cc1ccc([C@@H]2[C@H](CO)N3CCCCN(C(=O)c4cccnc4)C[C@@H]23)cc1	0.937
CCCC#Cc1ccc([C@@H]2[C@H](C#N)N(S(=O)(=O)c3cccc(F)c3)[C@H]2CO)cc1	2.28
CCC(=O)N1CC(=O)N2[C@H](CO)[C@H](c3ccc(C#CCc4ccccc4)cc3)[C@H]2C1	-3.56*
Cc1ccccc1-c1ccc([C@@H]2[C@@H](CO)N3CCCCN(C(=O)c4cccnc4)C[C@H]23)cc1	-2.23
